PubChem BioAssay (NCATS)
Inconclusive results are not listed. Values without a mark were called inactive. Active and inactive are the calls of the source. The call rests on the fitted dose curve; in most records, active means well fitted cell-killing curve with a large enough effect; inconclusive means small, poorly fitted or top-dose-only effect, or effect the other way; inactive means no such curve, though single readings can be large or run the other way.

Test: Quantitative High-Throughput drug screen in 47 multiple myeloma cell lines against the NCATS MIPE library collection: MM1S_ATCC cell viability assay (AID 1918980); further: nearly all actives have a fitted effect of over 45% in size
Conditions: MM1S myeloma viability, CellTiter-Glo ATP luminescence, 48 h; series mostly up to 45.8 µM; viability (% of control): at the top concentration
Description: PI: Beverly A. Mock Ph.D.
Laboratory of Cancer Biology and Genetics,
Center for Cancer Research, National Cancer Institute,
National Institute of Health, Bethesda, Maryland
Drug resistance and disease progression are common in multiple myeloma (MM) patients, underscoring the need for new therapeutic combinations. […] We hypothesized that effective combinations would reduce MYC expression and enhance p16 activity. […] These preclinical data identify potentially useful drug combinations for evaluation in drug-resistant MM and reveal potential mechanisms of combined drug sensitivity.
Described herein is the primary MIPE qHTS used to cherrypick compounds. Validated compounds were then further tested for potential synergistic activiy.
[1] Peat TJ, Gaikwad SM, Dubois W, Gyabaah-Kessie N, Zhang S, Gorjifard S, Phyo Z, Andres M, Hughitt VK, Simpson RM, Miller MA, Girvin AT, Taylor A, Williams D, D'Antonio N, Zhang Y, Rajagopalan A, Flietner E, Wilson K, Zhang X, Shinn P, Klumpp-Thomas C, McKnight C, Itkin Z, Chen L, Kazandijian D, Zhang J, Michalowski AM, Simmons JK, Keats J, Thomas CJ, Mock BA. Drug combinations identified by high-throughput screening promote cell cycle transition and upregulate Smad pathways in myeloma. Cancer Lett. 2023 Aug 1;568:216284. doi: 10.1016/j.canlet.2023.216284. Epub 2023 Jun 24. PMID: 37356470; PMCID: PMC10408729.
SEQUENCE No. (e.g., 1, 2, 3, etc.); […] (e.g., Cells, Incubation, Reagent, etc.); VALUE and DESCRIPTION.
1; Cells; 5 uL; white, solid bottom 1536-well Greiner assay plate.
2; Compounds; 23 nL; Kalypsis pin tool (Wako USA) equipped with a 1536-well pin head to transfer to the assay plates.
3; Incubation; 48 hours; 37C incubation.
4; Reagent;5uL; CellTiter Glo (Promega).
5; Detector; 425V; Luminescence; Viewlux PerkinElmer.
NOTES (numbers refer to Sequence numbers above)
1. The cell-based screening methods employed in this study were like those previously published. Briefly, the corresponding myeloma cell lines were screened in 1,536-well plates with 500 cells, 5-uL per well for inhibition of cell viability (assessed by measuring ATP levels with CellTiterGlo).
2. NCATS MIPE 4.0 library of approved and investigational drugs were added using the Kalypsis pin tool. Wells treated with DMSO only for 100% viability and media only for 0% viability were used as controls.
3. The assay plates were covered and incubated for 48 hours in a 37C, 5% CO2 incubator with controlled humidity.
4. After 48 hours, CellTilter-GloTM luminescent substrate mix (Promega) reagent was added to the assay plate and plates we incubated for 5 min at room temperature.
5. Signal was measured as median relative luminescence units on a ViewLux (PerkinElmer) multiplate reader.
[1] Heske CM, Davis MI, Baumgart JT, Wilson K, Gormally MV, Chen L, Zhang X, Ceribelli M, Duveau DY, Guha R, Ferrer M, Arnaldez FI, Ji J, Tran HL, Zhang Y, Mendoza A, Helman LJ, Thomas CJ. Matrix Screen Identifies Synergistic Combination of PARP Inhibitors and Nicotinamide Phosphoribosyltransferase (NAMPT) Inhibitors in Ewing Sarcoma. Clin Cancer Res. 2017 Dec 1;23(23):7301-7311. doi: 10.1158/1078-0432.CCR-17-1121. Epub 2017 Sep 12. PMID: 28899971; PMCID: PMC6636827.
Potency means the concentration at half of the fitted maximal effect.

Compound	Potency	viability (% of control) [%]
Fc1ccc(C(OCCN2CCN(CCCc3ccccc3)CC2)c2ccc(F)cc2)cc1	18.7 µM (active)	–
COC[C@H]1OC(=O)c2coc3c2[C@@]1(C)C1=C(C3=O)C2CCC(=O)[C@@]2(C)C[C@H]1OC(C)=O (some centres undefined)	14.8 µM (active)	–
O=c1[nH]c2ccccc2n1CCCN1CCC(n2c(=O)[nH]c3cc(Cl)ccc32)CC1	0.0418 µM (active)	–
Cc1cccc(C)c1NC(=O)CN1CCCC1=O	0.235 µM (active)	–
Cc1cc(SCc2sc(-c3ccc(C(F)(F)F)c(F)c3)nc2C)ccc1OCC(=O)O	9.35 µM (active)	–
Cn1cc(C2=C(c3cn(C4CCN(Cc5ccccn5)CC4)c4ccccc34)C(=O)NC2=O)c2ccccc21	7.43 µM (active)	–
C[C@@H]1[C@@H](C(=O)C[C@H]2O[C@@H]3O[C@]4(C)CC[C@@H]5[C@H](C)CC[C@@H]([C@H]2C)[C@@]35OO4)O[C@@H]2O[C@]3(C)CC[C@H]4[C@H](C)CC[C@@H]1[C@@]24OO3	16.6 µM (active)	–
C#CCN(C)[C@H](C)Cc1ccccc1	–	111
NCC1(CC(=O)O)CCCCC1	–	122
CNC(=O)c1ccc(N2C(=S)N(c3ccc(C#N)c(C(F)(F)F)c3)C(=O)C23CCC3)cc1F	1.05 µM (active)	–
CNCC(O)c1ccc(O)cc1 (centres undefined)	14.8 µM (active)	–
CC(O)(CS(=O)(=O)c1ccc(F)cc1)C(=O)Nc1ccc(C#N)c(C(F)(F)F)c1 (centres undefined)	0.132 µM (active)	–
C[C@@H]1[C@@H](CC(C[C@H]2O[C@@H]3O[C@]4(C)CC[C@@H]5[C@H](C)CC[C@@H]([C@H]2C)[C@@]35OO4)C[S+](=O)([O-])c2ccc(COC(=O)N(C)C)cc2)O[C@@H]2O[C@]3(C)CC[C@H]4[C@H](C)CC[C@@H]1[C@@]24OO3 (some centres undefined)	0.526 µM (active)	–
O=C1CC[C@@]2(O)[C@H]3Cc4ccc(O)c5c4[C@@]2(CCN3CC2CC2)[C@H]1O5	–	121
C[C@@H]1O[C@@H](O[C@H]2C[C@@H](O)[C@]3(CO)[C@H]4[C@H](O)C[C@]5(C)[C@@H](C6=CC(=O)OC6)CC[C@]5(O)[C@@H]4CC[C@]3(O)C2)[C@H](O)[C@H](O)[C@H]1O	0.059 µM (active)	–
Cn1c(CCCC(=O)O)nc2cc(N(CCCl)CCCl)ccc21	23.5 µM (active)	–
O=C(O)C(=O)c1cn(Cc2ccccc2)c2ccc(-c3ccc(OC(F)(F)F)cc3)cc12	23.5 µM (active)	–
CN(C)CCc1ccc(O)cc1	–	124
Cc1sc2c(c1C)C(c1ccc(Cl)cc1)=N[C@@H](CC(=O)OC(C)(C)C)c1nnc(C)n1-2	1.32 µM (active)	–
CNC(=O)N1N=C(c2ccc(N)cc2)c2cc3c(cc2CC1C)OCO3 (centres undefined)	16.6 µM (active)	–
N[C@@H](Cc1ccc(N(CCCl)CCCl)cc1)C(=O)O	13.2 µM (active)	–
CC(C)CC(N(C)C)C1(c2ccc(Cl)cc2)CCC1 (centres undefined)	5.26 µM (active)	–
C=C(C)[C@H]1Cc2c(ccc3c2O[C@@H]2COc4cc(OC)c(OC)cc4[C@@H]2C3=O)O1	1.32 µM (active)	–
CN1CCN(C(=O)O[C@H]2c3nccnc3C(=O)N2c2ccc(Cl)cn2)CC1	–	109
